Among the data in PubChem BioAssay (NCI) are growth inhibition values, retold here.

Structures are written as SMILES. Compounds without any hit were thinned out: in the full panel of roughly 79,000, 15% have a hit. A number with no mark means an inactive call. Activity calls are given as the source filed them. Rule as the data show it: active = growth inhibition above about 70%; inactive = the rest.

Test [1] can be described thus: NCI Yeast Anticancer Drug Screen. Data for the rad50 strain (AID 155).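 Also: 0% = growth of vehicle-only cultures of the same strain.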 Conditions: S. cerevisiae rad50 strain growth inhibition; at 50.0 µM; hits give high values. The method, boiled down: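 Vehicle-treated cultures provide the reference for the growth inhibition reported for compound-exposed, repair-deficient yeast.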
A short description of test [2]: NCI Yeast Anticancer Drug Screen. Data for the mec2-1 strain (AID 157). Conditions: S. cerevisiae mec2-1 strain, at 50.0 µM, hits give high values. The method, boiled down:
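Test agents were screened against the mec2-1 yeast strain, with defined DNA repair or cell cycle alteration. Growth was scored as inhibition against vehicle-only controls.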

Test [3] is described as follows: NCI Yeast Anticancer Drug Screen. Data for the sgs1 mgt1 strain (AID 161).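 Also: 0% = growth of cultures given vehicle only.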 To be noted: S. cerevisiae sgs1 mgt1 strain, at 50.0 µM, hits give high values. The method, boiled down: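 Read-out: growth inhibition vs vehicle controls. Cells: mutant yeast strain deficient in DNA damage repair.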
Test [4] can be described thus: NCI Yeast Anticancer Drug Screen. Data for the cln2 rad14 strain (AID 165).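 Also: 0% = growth equal to vehicle treated cultures.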 Conditions: S. cerevisiae cln2 rad14 strain, at 50.0 µM, hits give high values. The method, boiled down:
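Growth of compound-exposed yeast (cln2 rad14 genotype) measured and expressed as inhibition relative to vehicle.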

Test [5] is described as follows: NCI Yeast Anticancer Drug Screen. Data for the bub3 strain (AID 167). Conditions: S. cerevisiae bub3 mutant strain, at 50.0 µM, hits give high values. The gist of the method:
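Mutant yeast screening strain plus compound; vehicle-treated cultures serve as the 0% inhibition reference.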

Test [6] can be described thus: NCI Yeast Anticancer Drug Screen. Data for the mlh1 rad18 strain (AID 175). Conditions: S. cerevisiae mlh1 rad18 strain growth inhibition; at 50.0 µM; hits give high values. The gist of the method:
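In this whole-cell yeast screen, a strain with altered DNA damage repair is challenged with compound, and its growth is measured against matched vehicle-treated controls.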

Take `CCN(CC)C(=O)COc1ccc(Cl)c(C)c1`: the growth inhibition in test [1] is 9.5%; in test [2], 3.45%; in test [3], 6.4%; in test [4], 27.6%; in test [5], 33.6%; in test [6] it was 19.4%.

`Cc1c(N2CCCC2)cc2c(c1-n1cccc1)C(C)(C)CC2(C)C`: the growth inhibition in test [1] was -21%; in test [2] it was -14.2%; in test [3] it was 1.55%; in test [4], 16.3%; in test [5], 6.7%; in test [6], 2.8%.

`CCOC(=O)c1[nH]c2ccc(O)c3c2c1CCC3=O`: the growth inhibition in test [1] was 30.6%; in test [2], -4.15%; in test [3], -3.6%; in test [4] it was 13.1%; in test [5], 6.4%; in test [6], 16.5%.

Turning to `Cc1cccc[n+]1[O-]`, the growth inhibition is 10.8% in test [1]; -8% in test [2]; 5.9% in test [3]; -13.7% in test [4]; 1.65% in test [5]; 7% in test [6].

Consider `COc1cccc(NC(=O)NCCN(C)c2ccccc2)c1`, for which the growth inhibition in test [1] is -5.7%; in test [2], 38.5%; in test [3], 21.1%; in test [4] it was -17.2%; in test [5], 23.1%; in test [6] it was 27.2%.

`CC1CC(NC(=O)/C=C/C(=O)O)CC(C)(C)C1` (stereo not drawn): the growth inhibition in test [1] was -2.85%; in test [2], 1.05%; in test [3], 9%; in test [4] it was -2.95%; in test [5], 33.9%; in test [6] it was -0.2%.

On to `N#CC(c1ccccc1)C(C#N)c1ccc(Cl)cc1` (stereo not drawn), for which the growth inhibition in test [1] is 5.75%; in test [2], 16.2%; in test [3], -1.35%; in test [4] it was -98.5%; in test [5] it was 22.4%; in test [6], 3.8%.

Turning to `O=C1Nc2n[nH]c(=S)n2NC12c1ccccc1-c1ccccc12`, the growth inhibition in test [1] was -45.8%; in test [2], -14.2%; in test [3], -28.1%; in test [4] it was -19.9%; in test [5] it was -21.7%; in test [6] it was -63.2%.

Consider `CC(Nc1cccc(Cl)c1)c1ccncc1` (stereo not drawn), for which the growth inhibition is 4.05% in test [1]; 12% in test [2]; -15.2% in test [3]; -5.55% in test [4]; 24.6% in test [5]; -11.4% in test [6].

Turning to `CCN(CC)c1ccc(/C=N\NC(=O)CCCC(=O)N/N=C/c2ccc(N(CC)CC)cc2)cc1`, the growth inhibition in test [1] is -27.6%; in test [2] it was 2.65%; in test [3], -22.9%; in test [4] it was -21.9%; in test [5], 5%; in test [6], -30.4%.

Take `NC(=O)NCCCC1NC(=S)N(c2ccccc2)C1=O` (stereo not drawn): the growth inhibition in test [1] is -3.35%; in test [2] it was -4.35%; in test [3], -3.2%; in test [4], -2.95%; in test [5], 23.9%; in test [6], 34%.

Regarding `CC(C)NC(=O)OCc1c(COC(=O)NC(C)C)c(S(=O)c2ccccc2)n2c1CCC2` (stereo not drawn), the growth inhibition was 12.6% in test [1]; 5.3% in test [2]; 9.05% in test [3]; -27.1% in test [4]; 18.6% in test [5]; -6.4% in test [6].

Consider `COc1ccc(CCNC(=S)NC(=O)c2ccc(Cl)c(Cl)c2)cc1OC`, for which the growth inhibition in test [1] is 47.6%; in test [2], 47%; in test [3], 68.3%; in test [4] it was 49.5%; in test [5] it was 44.4%; in test [6] it was 56%.

In the case of `CC(C)C(O)(C(=O)O)C(C)C`, the growth inhibition in test [1] was 11.1%; in test [2], -11%; in test [3], -4.1%; in test [4] it was -4.3%; in test [5] it was -17.9%; in test [6], -1.15%.

With `Nc1nnc(/C=C/c2ccc(Cl)cc2)o1`, the growth inhibition is -26.5% in test [1]; -8.15% in test [2]; -14.9% in test [3]; 2.9% in test [4]; -18.6% in test [5]; -11.3% in test [6].

For the compound `CCC12C[N+]3([O-])CCc4c([nH]c5ccccc45)C(C(=O)OC)(c4cc5c(cc4OC)N(C)C4C(O)(C(=O)OC)C(OC(C)=O)C6(CC)C=CCN7CCC54C76)CC(C3)C1O2` (stereo not drawn), the growth inhibition in test [1] was -8.15%; in test [2], -24.1%; in test [3], -14%; in test [4], -9.8%; in test [5] it was -2.2%; in test [6], -31.7%.

As to `CNc1ncnc2c1ncn2C1OC(CO)C(O)C1O` (stereo not drawn), the growth inhibition was -1.4% in test [1]; 9.95% in test [2]; 4.45% in test [3]; -20.1% in test [4]; -4.1% in test [5]; 6% in test [6].

For `Cc1c(COC(=O)NC(C)C)c(COC(=O)NC(C)C)c2n1CCS2(=O)=O`, the growth inhibition in test [1] was -26.8%; in test [2], -20.8%; in test [3] it was 4.75%; in test [4] it was -32.7%; in test [5], 0.5%; in test [6], -21.6%.

Turning to `CCSCCCCSCC`, the growth inhibition in test [1] is -2.85%; in test [2] it was -34.4%; in test [3], -15.7%; in test [4], 3.35%; in test [5], 6.3%; in test [6], -2.2%.

On to `COc1ccc(-c2cc(-c3ccccc3)[nH]c(=S)c2C#N)cc1`, for which the growth inhibition is -23.8% in test [1]; -19.8% in test [2]; -55.4% in test [3]; -19.1% in test [4]; 13.3% in test [5]; -30.1% in test [6].

On to `CC(=O)N(C(C)=O)n1c(-c2ccccc2)n[nH]c1=O`, for which the growth inhibition was -7.55% in test [1]; -17.9% in test [2]; -14.3% in test [3]; 13.1% in test [4]; -10.1% in test [5]; 2.45% in test [6].

As for `Cc1nc2ccccc2nc1CC(O)(c1ccccc1)c1cccc2ccccc12` (stereo not drawn), the growth inhibition was 55.8% in test [1]; 18.9% in test [2]; 37.4% in test [3]; 26.9% in test [4]; 13.2% in test [5]; 38.4% in test [6].

With `CC1(C)CC(=O)N(Nc2ccccc2)C1=O`, the growth inhibition in test [1] is -8.55%; in test [2] it was -7.6%; in test [3] it was -8.8%; in test [4], -7.35%; in test [5] it was -12.7%; in test [6] it was -13.7%.

Consider `c1ccc(N=C2SC(=NNc3ccccc3)SC2=Nc2ccccc2)cc1`, for which the growth inhibition was -21.8% in test [1]; 6.25% in test [2]; -21.9% in test [3]; -29.5% in test [4]; -8.25% in test [5]; -4.1% in test [6].

For `CC1=CC(C/C(C)=C/COc2ccc3ccc(=O)oc3c2)OC1=O` (stereo not drawn), the growth inhibition in test [1] was 8.15%; in test [2], -38.9%; in test [3], 11.7%; in test [4], 11.3%; in test [5], -0.8%; in test [6], 7.75%.

Consider `CN(C)CC1(Cc2ccccc2)CCC(Cc2ccccc2)C1=O` (stereo not drawn), for which the growth inhibition in test [1] was 85.5% (active); in test [2], 63.4%; in test [3], 85.3% (active); in test [4] it was 54%; in test [5], 45.6%; in test [6], 86.3% (active).

Regarding `NNC(=O)c1ccco1`, the growth inhibition in test [1] was 27.2%; in test [2], -3.85%; in test [3], -14.3%; in test [4], 20.8%; in test [5], -2.1%; in test [6], 15.8%.

Consider `C=CCOC(=O)c1ccccc1O`, for which the growth inhibition is 12.9% in test [1]; -12.1% in test [2]; -13.3% in test [3]; -0.9% in test [4]; -21.2% in test [5]; 12.8% in test [6].

Consider `CC(=O)O[C@]12CCCC1C1(O)C(O)CCCC12` (stereo partly drawn), for which the growth inhibition in test [1] is -30.7%; in test [2], -50.1%; in test [3], -72.3%; in test [4], -9.55%; in test [5], -30.6%; in test [6], -34.6%.

As for `CC(=O)OC1CC2CCCCC21` (stereo not drawn), the growth inhibition is 10.6% in test [1]; 7% in test [2]; -0.6% in test [3]; 37% in test [4]; 13.8% in test [5]; 2.3% in test [6].

On to `CCCC1C(CC)C(NC)C(C#N)(C#N)C1(C#N)C#N` (stereo not drawn), for which the growth inhibition is 7.05% in test [1]; 38.9% in test [2]; 8.95% in test [3]; 26.3% in test [4]; 8.3% in test [5]; 7.25% in test [6].

For `Brc1cccc(N=NN2CCCC2)c1`, the growth inhibition in test [1] was 14.7%; in test [2], 25.4%; in test [3], 28.9%; in test [4] it was 9.6%; in test [5], 7.7%; in test [6], 47.1%.

As for `CN(C)C(=O)Sc1ccc(O)cc1`, the growth inhibition in test [1] is 5.05%; in test [2], -21.6%; in test [3] it was -4.65%; in test [4], -28.3%; in test [5], 12.9%; in test [6] it was -2.8%.

As to `O=C1CSC(c2ccc(Cl)cc2)N1c1ccc(-n2c(-c3ccccc3)nc3ccccc3c2=O)cc1` (stereo not drawn), the growth inhibition is -3.65% in test [1]; -12.2% in test [2]; 5.35% in test [3]; -43.4% in test [4]; -0.7% in test [5]; 14.8% in test [6].

With `O=C1c2cccc3c(Br)ccc(c23)C(=O)N1C1CCCCCCCCCCC1`, the growth inhibition is 99.2% (active) in test [1]; 99.5% (active) in test [2]; 99.5% (active) in test [3]; 98.5% (active) in test [4]; 99.2% (active) in test [5]; 99.5% (active) in test [6].

For `CCCSc1ncnc2c1nc(C)n2CO`, the growth inhibition in test [1] was -2.15%; in test [2], -2.55%; in test [3], -1.35%; in test [4] it was -14.1%; in test [5] it was 2.3%; in test [6], 0%.

For `CCNC(=O)OCc1c(COC(=O)NCC)c(-c2ccc(Cl)c(Cl)c2)n2c1CCC2`, the growth inhibition in test [1] was 27.4%; in test [2], 24.8%; in test [3], 35.4%; in test [4] it was 66.5%; in test [5], 10.4%; in test [6] it was 40.8%.

Turning to `O=C(CN=C(CN(c1ccccc1)c1ccccc1)Oc1c(Cl)cc(Cl)cc1Cl)n1cnc2ccccc21`, the growth inhibition in test [1] is 0.9%; in test [2], -9%; in test [3], 35.3%; in test [4] it was -63.4%; in test [5] it was -46.4%; in test [6], 10.4%.
